Measurements as given in PubChem BioAssay AID1508600 (Functional Genomics Laboratory (NCATS/FGL), 2020).
Out of some 53,000 sequences screened, about 3,700 (7%) were called active.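 Rule for the calls: active = gene knockdowns whose robust z-score for IL-1 alpha signal is at least 2 or at most -2, so actives lie on both sides; inactive = the rest.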 This excerpt belongs to a sample that is enriched for actives.

assay: Components of the Cytosolic LPS Sensing Pathway: Gene Identification via Genome-wide siRNA Screen; details: RAW264.7 macrophages, IL-1a HTRF, actives lie on both sides, screened at 100 nM (by protocol), cells primed 5 h with Pam3CSK4 first;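 note: robust z of the log signal after scaling to non-targeting control siRNA wells of the plate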
Procedure, shortened: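 Using IL-1a HTRF as read-out, the screen measured release from RAW264.7 cells after 48h siRNA knockdown (100 nM), 5 h Pam3CSK4 priming and 24 h cytosolic LipidA. Values were expressed relative to negative-control wells as robust z-scores.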

z-score, inactive:
CCCAUGAUAAUGAAUUAGCTT against Olfr378 -0.537, GGUUUGAAUGUCACCGGCATT against Defb29 -1.22, GGACGAUUGCCAUAUGAACTT against Ice2 -0.99, GCACUUGCUUCAAGUAAUATT against Ankrd52 -0.0516, GGUACUUCCUCAUUUACCUTT against Zdhhc4 0.541, GGUAAAUGUGAAUGUAAGGTT against Ntn4 0.73, GGAGACGGAGCUGUUAGAUTT against Plcb1 -0.104, GGAGUUUCUUCAGUUCCUUTT against Dld 0.87, GGUUGGACAACAUAAUAAGTT against Riox2 1.17, CCAAAAGGUUCGAGUUUCATT against Padi4 1.57, GCUACUCCUUAGAACACGGTT against Spry1 0.839, GGACAUUGUCACAUCAUUCTT against Slc2a6 1.64, GGCAUCUGAGCUGAGGAUUTT against Gem -0.295, GGAGUUCGACAUUAGCGGATT against Ehf 0.0965, GCUUGAUUUUUGACAGAGATT against Mdh1b 1.48, GGCAAAGUGAGUAAGACAGTT against Habp2 0.0806, GGGAAGAAAUAUGUUAGAUTT against Pip4p2 0.92, GGGACAAUCAACACAAAAUTT against Ythdf3 0.172, CGUGGCUAAACAAAGAGCUTT against Sass6 -0.841, GGCGUGAAGAAGUUUGAUGTT against Pklr -0.431, GGGUUUCUUCCCUGAGCUATT against Nxf7 -1.97, GGCCACUUGCCUAUUGUGATT against Anxa6 -0.343, GGAACUCACCCUCAGCUUGTT against Tmem260 0.313, GCUCUACAUGAAAACACUGTT against Gpat4 -0.28, GGUCUGUGACGAGAAGCUATT against Rab4a -1.43, GGUGGGCUACGAACUAAAGTT against Prpf31 0.664, GGAAUCUCACCAAUCCAAATT against Rab14 -0.364, GGGUUGUUUGUCUUGUUCGTT against Rspo2 0.847, GGUUUAGCUGCUGACUUAATT against Strn3 1.03, GGCCAGACACUACAGGUAATT against Aldh16a1 0.0594, GGGAUUUUCAGGGAGAUUUTT against Plekho1 1.46, GCAUGAAUUCAAAUUGCCATT against Adgrl4 -0.981, GGUGACAGAUUCUUUGAGGTT against Tti2 0.704, GGUUUCGUACCAUGAAACATT against Stx2 -0.147, CGGCACUGACUUAUUGUUCTT against Olfr574 0.886, GGCUGUGAAUCUGAAGAGCTT against Chrna6 0.241, GGUCAUAGCUUAGAAGGUGTT against Rhov -0.233, GGCCAGAAGAUCUUCACCATT against Furin 0.449, GGUGUCUGAUGAUGAAUAUTT against Cnnm3 0.322, CCUCAUGUUAAUCUGGAGATT against Gabre 0.0167, GCACCGUGUCGUUGACUUGTT against Trim56 0.566, GGUUUUGGACCAGAUGAGCTT against Abi3 0.0276, GCUUGAAUCCGAUUUGUUATT against Gramd1c 0.296, GCCUGCUUAAGCUACUUAUTT against Fam210b -1.04, CCGGAGUGACCAUAUUCGUTT against Fgr -0.446, GGAUGUGUUCUAUUCUAUATT against Oprl1 0.134, GGAACAGGCAACAUGAUUGTT against Nlgn3 0.376, GGAUCAUUGUUCUCUCAAGTT against Psmg2 0.186, GGUUCUAAUAAAAAUCGGUTT against Pcdhb1 0.659, GGUUUACCCAUCUUGGCCATT against Vwf -0.501, GCUGGUUACAUAAAGCUACTT against Slc25a51 0.0694, GCAGAAGUCGAGCUAUGUUTT against Zfp365 -1.21, GGAAUAGAAGCACUGUGUGTT against Brs3 -1.35, UGGAUACUCUAUCUCAAGCTT against Serpinb9g -0.479, GCACGAGGAUGUGAUAUUCTT against Txndc2 -0.65, GUUAACCCUGAGCCUAAACTT against Spata3 0.356, CGAUCACCUUAGUAAAUACTT against Ykt6 0.233, GGAAUAUGCUGCAAAAAUCTT against Camk2g -1.58, GGAUUCUGUGCUUUCCUGGTT against Pomt2 -0.77, GGACAGGAAGGUCAUCCCUTT against Sntb2 -0.568, GGUCAUACUCUAAUCGGACTT against Ctss 0.672, GGUUCAAAGUUCUAGCUAATT against Adss -0.25, CCUUAUUACACACACCCUGTT against Gja3 0.398, CGGGAAAUUUCUAUUGGACTT against Akr1c12 0.312, GGCUGACUGGACAAUAAAGTT against Krt85 -1.28, CCCUAAUCUGGUGAACGAUTT against Mfap5 -1.05, GCUCUCUCUCAUUGAUCUCTT against Olfr697 -1.63, GGAAGAACUGAUUGAAGAGTT against Sptlc1 -0.789, GGCAAUUGUCUCAUUCUGATT against Olfr631 0.806, GGAUGGGAUGAAAAUUGAATT against Papolg -0.566, GCCUACGAGGACAGUACAATT against Mst1r 1.16, AAUAGACUGGUACUCUCUGTT against Olfr476 1.08, GCGAAAACUUCGGAUCUAUTT against Smarcd2 1.29, GGUAUACUAACUUUUAAGGTT against Fmo1 -0.228, GGCGAAAACGGUAAAGCCUTT against H1f4 0.448, GCGGAACCUAUAUAGGAAUTT against Zfp74 -0.292, GGGACCGUGAAGAAAAUUUTT against Tmed11 -0.926, GGAAGACAUACUGUUGAAATT against Mettl23 -0.147, GCACCAUGAAUUCUAUUGCTT against Kcnmb1 -0.24, CGAAUGUGGCUAUGACCUGTT against Kif6 0.555, GCCGAGGCUGUUGUGUUGATT against Gpaa1 -1.04, GGCUGUCCAGACUAGUUCUTT against Lsm14b -0.317, GGACUUACCUUUAACCAACTT against Slc30a4 0.42, GCAAACCUCAAUCUUGAAATT against Kif15 0.297, GGAAAAGUCCAAGUUUGAATT against Hmgb2 -0.104

z-score, active:
GGAAUAUUCUCUCAUCACATT against Mmachc -2.07, GGGCCACAUGUGUUCACUATT against Shisa5 -2.35, GGCAGAUCUGAUCAACGGATT against Mtln -2.14, GGCUUGAAGCCCUAGUACUTT against Prss30 2.46, GGACCUGAAGGCUGAAAUUTT against Ing4 3.08, GGAAGAAAUAGAGUUUUACTT against Ephx2 3.42, GGAGUAUUACGUCUGAUAUTT against Nrxn1 2.39, GGAUAAUUGGGAUGAUGACTT against Sem1 -2.24, GGUUCUUUGGAAUGCUUUUTT against Myl12a 2.76, GGACUUCAACUUGAUGGAGTT against Add2 2.02, CCAGACUACGGUGCUAAGATT against Defb21 2.49, GGGUUCAAUAACCACAUCATT against Ttc13 -2.13, GAUCAGAUGUUUGGGACUUTT against Olfr512 2.25, GGGUGUAUUACCUCUCUCUTT against Pygl 2.12, CGAUUGUCGGGUUUUGUUUTT against Nutf2 -2.53, GGAGGAGAACAGCAAUCUUTT against Speer4d -2.38, GGGAUUUUUGAAACUGAAGTT against Glod4 -2.78, CCAGAAUGGCGGGUAUUUGTT against Fbln5 2.14, GGUGGAGAAGCAGAUGCUUTT against Nek2 2.25, CCUUAAUUGGGUUGAAUUCTT against Olfr878 2.44, GGCCCAGUGACUAUGGAAUTT against Mpnd -2.68, GGCUAUUGUGGAGAAGAUCTT against Cblif -2.07, GGCUUCUGGACCUCAAACATT against Zfp92 -2.14
